Source: article PMC4552634, “A New Set of Chemical Starting Points with Plasmodium falciparum Transmission-Blocking Potential for Antimalarial Drug Discovery” (PLoS ONE, 2015)
Out of some 13,000 compounds screened, about 3,200 (25%) showed an effect of 50% or more. Some of the results follow.

Test system: P. falciparum stage V gametocytes
Design: BacTiter-Glo ATP luminescence viability of purified stage V gametocytes in 384-well plates, per cent inhibition versus DMSO
Details: 48 h, 5 µM; inhibitor

| Compound | % Inhibition [%] |
| --- | --- |
| CCn1ccc2c(N3CCCS3(=O)=O)cc(C(=O)N[C@@H](Cc3ccccc3)[C@H](O)CNC(C)(C)c3cccc(OC)c3)cc21 [TCMDC-134672] | 43.65 |
| Cc1cccn2c(=O)c3cc(C(=O)NC(C)c4ccccc4)c(=N)n(CCc4ccccc4)c3nc12 (stereo not drawn) [TCMDC-124469] | -59.42 |
| COc1ccc(NC(=O)Nc2cccc(-c3ccc(-c4nc5cccc(C)c5[nH]4)s3)c2)cc1 [TCMDC-133242] | 1.322 |
| CN(C)C(=O)O[C@@H]1CN[C@H](C#Cc2cc3ncnc(Nc4ccc5c(cnn5Cc5cccc(F)c5)c4)c3s2)C1 [TCMDC-135233] | 25.46 |
| CS(=O)(=O)Nc1ccc(-c2ccc3ccnc(N)c3c2)cc1 [TCMDC-136788] | 43.95 |
| CCCCCN1CCCN(Cc2cccc(NC(=O)c3ccc(-c4ccccc4)cc3)c2)CC1 [TCMDC-141845] | -85.57 |
| O=C(NCc1ccc(C(=O)NCc2cccc3ccccc23)cc1)c1ccc(O)c(-c2ccc(Cl)c(Cl)c2)c1 [TCMDC-140878] | 23.84 |
| COC(=O)c1ccccc1N1CCN(CCCCNC(=O)c2ccc(NC(=O)c3cc(Cl)cc(Cl)c3)cc2)CC1 [TCMDC-138235] | 7.414 |
| CN1CCCc2cc(NC(=O)C=Cc3ccc(-c4ccc(F)cc4F)o3)ccc2C1 [TCMDC-134051] | 105.5 |
| CC(C)(C)OC(=O)NCc1ccc(Nc2nnc(-c3ccc(OCC(=O)NC[C@@H]4CC[C@H]5C[C@@H]4C5(C)C)c([N+](=O)[O-])c3)o2)cc1 [TCMDC-135039] | 110.7 |
| Cc1cccc(-c2nc3cc(NC(=O)c4ccc([N+](=O)[O-])o4)ccc3o2)c1 [TCMDC-123925] | 17.49 |
| CN(C)c1ccc(CN2CCC(CNC(=O)c3cc(-c4cccc(F)c4)cs3)C2)cc1 (stereo not drawn) [TCMDC-134454] | 71.45 |
| CC(=O)Nc1nc(C(=O)Nc2ccc(-c3cccc(-c4nc5ccc(F)cc5[nH]4)c3)cc2)cs1 [TCMDC-137122] | -21.41 |
| CC(C)(C)c1ccc(NC(=O)c2ccc(CN3CCCN(Cc4cccc(O)c4)CC3)cc2)cc1 [TCMDC-136433] | -12.56 |
| OCCOCn1cnc2cnc(N[C@H]3OC[C@H](O)[C@@H](O)[C@@H]3O)nc21 [TCMDC-138106] | 14.1 |
| O=C(NCc1ccc(C(=O)NC2CCCCCC2)cc1)c1ccc(O)c(-c2ccc(Cl)c(Cl)c2)c1 [TCMDC-140846] | -16.48 |
| O=C(Cc1ccc(NC(=O)c2ccc(O)c(-c3ccc(Cl)c(Cl)c3)c2)cc1)NCCN1CCCCC1 [TCMDC-140861] | -19.27 |
| COc1ccc(CN2CCN(CCOC(c3ccccc3)c3ccccc3)CC2)c(O)c1 [TCMDC-135693] | 26.17 |
| COc1ccc2nccc([C@@H](O)CN3CCC(NCc4ccc5cccc(O)c5n4)CC3)c2n1 [TCMDC-140748] | 43.79 |
| C[C@H](Nc1nc(C(Oc2ccccc2)c2ccccc2)nc2[nH]ncc12)c1ccccc1 (stereo partly shown) [TCMDC-136553] | 53.92 |
| CC1CCN(CCCNc2ccc(C(=O)Nc3ccc(C(F)(F)F)cc3)cc2[N+](=O)[O-])CC1 [TCMDC-125683] | 88.85 |
| CN(Cc1cccc(O)c1)C1CCN(c2cc(NC(=O)c3ccc(F)cc3)ccn2)C1 (stereo not drawn) [TCMDC-134955] | -27.34 |

| Compound | % Inhibition [%] |
| --- | --- |
| CCCOc1ccccc1C(=O)Nc1nonc1-c1ccc(OCC)c(OCC)c1 [TCMDC-124767] | 53.72 |
| CC(C)N1CCC(N(Cc2ccc(-c3ccc(Cl)cc3)cc2)C(=O)Cn2c(CCc3cccc(F)c3F)nc(=O)c3ccccc32)CC1 [TCMDC-141368] | 117.4 |
| Nc1ncc(Cc2ccc3c(ccc4ccccc43)c2)c(N)n1 [TCMDC-137874] | 19.52 |
| O=C(/C=C/c1ccc(Cl)c(Cl)c1)NC1CCC(CN2CCC(c3c[nH]c4ccncc34)CC2)CC1 (stereo not shown) [TCMDC-140109] | 103.5 |
| Cn1nccc1C(=O)NCCNCc1ccc(-c2ccc(-c3nc4ccccc4[nH]3)s2)cc1.O=C(O)C(F)(F)F [TCMDC-133004] | -2.407 |
| Cc1cccc2[nH]c(-c3ccc(-c4cccc(NC(=O)C(C)CN5CCN(C)CC5)c4)cc3)nc12 (stereo not shown) [TCMDC-137144] | 36.55 |
| CCc1cccc2c(C#N)cn(CC(=O)NCCc3ccccc3)c12 [TCMDC-124363] | 56.03 |
| O=C(/C=C/c1ccc(Cl)c(Cl)c1)N1CCC(CN2CCC(c3c[nH]c4ccncc34)CC2)CC1 [TCMDC-140074] | 108.3 |
| Cc1cc(N[C@@H](Cc2ccccc2)C(=O)NCCc2ccccc2)nc(NCc2ccccc2C)n1 [TCMDC-134907] | -0.7865 |
| CC(=O)c1sc(Cc2nc3ccccc3s2)nc1C [TCMDC-125337] | 10.02 |
| CC1(C)N=C(N)N=C(N)N1OCCOc1ccc2ccccc2c1 [TCMDC-131609] | -8.756 |
| CN(C)c1ccc2c(c1)Sc1cc(N(C)C)ccc1N2C(=O)CCCC(=O)O [TCMDC-125778] | 104 |
| CC[C@]1(C)C[C@@H](NC(=O)NC(=O)c2ccc(OC)cc2)[C@]2(C)[C@H](C)CC[C@]3(CCC(=O)[C@H]32)[C@@H](C)[C@@H]1OC(=O)NC(=O)c1ccc(OC)cc1 [TCMDC-139025] | 34.49 |
| CN(C)C=Nc1ccc(OCCCCCCOc2ccc(N=CN(C)C)cc2)cc1 [TCMDC-137575] | -11.04 |
| COc1cc2nc(Nc3ccc4c(cnn4Cc4ccccc4)c3)nc(Nc3ccc4c(cnn4Cc4ccccc4)c3)c2cc1OC [TCMDC-138020] | 106.8 |
| CCCOc1ccc(CCNCCCCNCCc2ccc(OCCC)c3ccccc23)c2ccccc12 [TCMDC-137952] | 124.7 |
| O=C(/C=C/c1ccc(Cl)c(Cl)c1)NCCCCCN1CCCN(C(=O)Nc2ccc(Br)cc2)CC1 [TCMDC-135761] | -59.24 |
| O=C(Nc1ccccc1)N(Cc1ccc(-c2ccc(CNCc3ccc4c(c3)OCO4)cc2)cc1)C1CCN(Cc2ccccc2)CC1 [TCMDC-140604] | 20.36 |
| CN(C)CCOc1ccc2[nH]c(-c3cccc(OCc4ccccc4)c3)nc2c1C#N [TCMDC-133765] | 4.095 |
| CCCc1cc(Cc2cnc(N)nc2N)cc(CCC)c1OCCCCCC(=O)OCC [TCMDC-137289] | -20.26 |
| CCC(c1ccccc1)c1nn2c(-c3cccs3)nnc2s1 (stereo not shown) [TCMDC-123825] | 7.835 |
